# PubChem BioAssay (NCATS)
# Inconclusive results are not listed. Active and inactive are the calls of the source. Unless noted, calls follow the shape of the dose curve; as a rule, active = well fitted curve in the direction sought with a large enough effect; inconclusive = small, poorly fitted or top-dose-only effect, or another doubt; inactive = no such curve, though single readings can be large; an effect the other way counts as inactive or inconclusive.
# Assays:
# [1] = Primary qHTS for inhibitors of nuclear receptor binding SET domain protein 2 (NSD2) in an isogenic RCH-ACV NSD2 p.E1099K mutant (9B) (AID 1645876); conditions: RCH-ACV NSD2 E1099K (9B) viability, CellTiter-Glo, 72 h; series mostly up to 44.9 µM; also: nearly all actives have a fitted effect of over 70% in size; also: potency is read from the fitted curve at half-maximal effect
# [2] = Primary qHTS for inhibitors of nuclear receptor binding SET domain protein 2 (NSD2) in an RCH-ACV wild type WT cells (2C) (AID 1645877); conditions: RCH-ACV (leukaemia line) NSD2 WT (2C) viability, CellTiter-Glo, 72 h; series mostly up to 44.9 µM; also: potency is read from the fitted curve at half-maximal effect; nearly all actives have a fitted effect of over 70% in size
# [3] = molecular target: N-terminal Xaa-Pro-Lys N-methyltransferase 1 (Homo sapiens) (UniProt Q9BV86); assay: Confirmatory qHTS for Inhibitors of N-terminal methyltransferase 1 (NTMT1): MTaseGlo Assay (AID 1645874); conditions: NTMT1 enzyme, MTase-Glo SAH luminescence; series mostly up to 100 µM; also: nearly all actives have a fitted effect of over 65% in size; also: potency is read from the fitted curve at half-maximal effect;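 as to activity change, negative = inhibition: luminescence from SAH made as NTMT1 methylates SPKRIA peptide using SAM; 0% = DMSO control and -100% = no-enzyme control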
# Sequence of N-terminal Xaa-Pro-Lys N-methyltransferase 1 (Homo sapiens) (Q9BV86 whole entry, looked up): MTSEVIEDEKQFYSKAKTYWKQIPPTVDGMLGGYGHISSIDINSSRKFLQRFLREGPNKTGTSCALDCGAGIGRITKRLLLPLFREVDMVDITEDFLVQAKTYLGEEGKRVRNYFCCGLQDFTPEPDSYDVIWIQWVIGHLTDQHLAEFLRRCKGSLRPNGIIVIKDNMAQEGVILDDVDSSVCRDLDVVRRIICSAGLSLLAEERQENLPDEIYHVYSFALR
# Procedure, shortened: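 qHTS format: NTMT1 125 nM, SAM 100 uM, peptide SPKRIA 1 uM final; 15 min compound preincubation, 30 min reaction at room temperature. MTase-Glo luminescence.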
# [4] = molecular target: Tyrosine-protein kinase Yes (Homo sapiens) (UniProt P07947); assay: qHTS for small molecule inhibitors of Yes1 kinase: Primary Screen (AID 686947); conditions: Yes1 kinase biochemical qHTS inhibition; series mostly up to 76.9 µM;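 also: plate controls were DMSO with enzyme for no effect and no-enzyme DMSO wells for full effect; nearly all actives have a fitted effect of over 60% in size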
# Sequence of Tyrosine-protein kinase Yes (Homo sapiens) (P07947 whole entry, looked up): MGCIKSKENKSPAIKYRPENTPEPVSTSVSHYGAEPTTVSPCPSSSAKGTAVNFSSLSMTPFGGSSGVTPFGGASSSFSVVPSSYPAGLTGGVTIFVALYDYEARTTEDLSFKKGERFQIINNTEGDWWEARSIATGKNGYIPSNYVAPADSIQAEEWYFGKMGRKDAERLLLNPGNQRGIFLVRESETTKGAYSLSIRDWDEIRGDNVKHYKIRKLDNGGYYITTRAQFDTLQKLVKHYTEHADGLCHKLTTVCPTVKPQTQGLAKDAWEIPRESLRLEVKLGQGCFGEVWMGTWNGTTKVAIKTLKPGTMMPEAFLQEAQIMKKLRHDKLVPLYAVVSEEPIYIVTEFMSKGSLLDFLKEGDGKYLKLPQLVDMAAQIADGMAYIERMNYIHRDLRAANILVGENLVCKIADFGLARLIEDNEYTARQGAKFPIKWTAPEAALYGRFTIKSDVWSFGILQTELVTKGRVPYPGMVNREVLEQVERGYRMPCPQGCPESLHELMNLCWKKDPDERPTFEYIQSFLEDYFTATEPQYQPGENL
# Procedure, shortened: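 ADP-Glo luminescence readout; final 4 nM Yes1, 0.1 mM ATP, 0.3 mg/mL poly(E4Y), Tris pH 7.5, MgCl2, DTT, Brij-35. 20 min compound preincubation, 60 min reaction at RT. Normalized to DMSO wells with and without enzyme.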
# [5] = qHTS for small molecule inhibitors of Yes1 kinase: Counter Assay (AID 686950); conditions: series mostly up to 76.9 µM;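 also: no kinase present so only ADP-Glo detection of a fixed ADP amount is tested; luminescence from ADP-Glo reporting ADP in a fixed ATP and ADP mixture; 0% = DMSO wells with ATP plus ADP and -100% = ATP-only wells without ADP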
# Procedure, shortened: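 Enzyme-free detection counter-screen: compounds preincubated 20 min in buffer, then 0.08 mM ATP plus 0.02 mM ADP added for 60 min at room temperature; ADP-Glo luminescence. Buffer 50 mM Tris pH 7.5, 10 mM MgCl2, 150 mM NaCl; normalized to ATP+ADP and ATP-only controls.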
# [6] = molecular target: Catechol O-methyltransferase (Homo sapiens) (UniProt P21964); assay: Confirmatory Screen for Target Class Profiling of Small Molecule Inhibitors of Methyltransferases (AID 1745852; calls by dose curve; also: potency is read from the fitted curve at half-maximal effect; as to activity change, negative = inhibition: % is scaled to controls: 0 for no effect and ±100 for the full control effect); conditions: MTase-Glo luminescence, SAH detection, recombinant enzyme; measured here: COMT max response; stronger effect = lower value
# Sequence of Catechol O-methyltransferase (Homo sapiens) (P21964 whole entry, looked up): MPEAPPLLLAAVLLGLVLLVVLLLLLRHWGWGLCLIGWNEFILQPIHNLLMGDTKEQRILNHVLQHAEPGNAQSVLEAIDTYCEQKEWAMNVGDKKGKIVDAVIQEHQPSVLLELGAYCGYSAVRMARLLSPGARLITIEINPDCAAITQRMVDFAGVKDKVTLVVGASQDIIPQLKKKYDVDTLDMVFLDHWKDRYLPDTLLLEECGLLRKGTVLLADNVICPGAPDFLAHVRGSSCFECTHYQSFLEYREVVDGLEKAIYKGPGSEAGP
# [7] = molecular target: Guanidinoacetate N-methyltransferase (Homo sapiens) (UniProt Q14353); assay: as above; conditions: MTase-Glo luminescence, SAH detection, recombinant enzyme; activity change, negative = inhibition: at 57.3 µM (top of the series) unless noted
# [8] = molecular target: Nicotinamide N-methyltransferase (Homo sapiens) (UniProt P40261); assay: as above; conditions: MTase-Glo luminescence, SAH detection, recombinant enzyme; measured here: NNMT max response; stronger effect = lower value
# Sequence of Nicotinamide N-methyltransferase (Homo sapiens) (P40261 whole entry, looked up): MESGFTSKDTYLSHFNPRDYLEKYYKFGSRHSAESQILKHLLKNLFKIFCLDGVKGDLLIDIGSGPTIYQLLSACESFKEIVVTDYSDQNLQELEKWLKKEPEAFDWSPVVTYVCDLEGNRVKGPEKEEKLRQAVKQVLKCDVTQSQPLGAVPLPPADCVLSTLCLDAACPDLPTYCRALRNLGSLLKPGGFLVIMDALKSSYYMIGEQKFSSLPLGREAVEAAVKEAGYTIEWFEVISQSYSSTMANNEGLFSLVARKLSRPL
# [9] = molecular target: Phenylethanolamine N-methyltransferase (Homo sapiens) (UniProt P11086); assay: as above; conditions: MTase-Glo luminescence, SAH detection, recombinant enzyme; measured here: PNMT max response; stronger effect = lower value
# Sequence of Phenylethanolamine N-methyltransferase (Homo sapiens) (P11086 whole entry, looked up): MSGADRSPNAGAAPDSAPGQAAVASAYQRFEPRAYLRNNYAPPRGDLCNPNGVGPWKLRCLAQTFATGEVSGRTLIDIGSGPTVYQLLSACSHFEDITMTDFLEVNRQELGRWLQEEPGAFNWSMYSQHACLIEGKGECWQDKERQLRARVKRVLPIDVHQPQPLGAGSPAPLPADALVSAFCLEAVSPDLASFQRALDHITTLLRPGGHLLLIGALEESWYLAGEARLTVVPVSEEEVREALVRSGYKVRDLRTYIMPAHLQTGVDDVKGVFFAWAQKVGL
# [10] = molecular target: Glutathione peroxidase 1 (Homo sapiens) (UniProt P07203); assay: Primary qHTS Assay for Inhibitors of Recombinant Selenoprotein Glutathione Peroxidase 1 (GPX1) (AID 1845191); conditions: recombinant GPX1, GR-coupled NADPH fluorescence, 15 min; series mostly up to 48.8 µM; also: % is scaled to controls: 0 for no effect and ±100 for the full control effect; nearly all actives have a fitted effect of over 65% in size
# Sequence of Glutathione peroxidase 1 (Homo sapiens) (P07203 whole entry, looked up): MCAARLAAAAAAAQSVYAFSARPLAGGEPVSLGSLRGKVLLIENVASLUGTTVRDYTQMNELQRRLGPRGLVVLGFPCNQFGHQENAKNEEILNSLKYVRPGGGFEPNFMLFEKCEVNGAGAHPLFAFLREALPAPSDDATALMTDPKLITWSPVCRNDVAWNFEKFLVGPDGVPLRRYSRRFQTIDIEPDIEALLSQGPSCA
# Procedure, shortened: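 GR-coupled assay: compounds preincubated 30 min at room temperature with GPX1, then reaction started with CHP; final 10 nM GPX1, 1 mM GSH, 0.5 mM CHP, 0.5 mM NADPH, 100 nM GR, 0.01% BSA, pH 7.5 Tris buffer. NADPH fluorescence (340/450 nm) read at 0 and 15 min.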
# [11] = molecular target: Phospholipid hydroperoxide glutathione peroxidase GPX4 (Homo sapiens) (UniProt P36969); assay: Primary qHTS Assay for Inhibitors of Recombinant Selenoprotein Glutathione Peroxidase 4 (GPX4) (AID 1845192); conditions: recombinant GPX4, GR-coupled NADPH fluorescence, 15 min; series mostly up to 50 µM; also: % is scaled to controls: 0 for no effect and ±100 for the full control effect; nearly all actives have a fitted effect of over 65% in size
# Sequence of Phospholipid hydroperoxide glutathione peroxidase GPX4 (Homo sapiens) (P36969 whole entry, looked up): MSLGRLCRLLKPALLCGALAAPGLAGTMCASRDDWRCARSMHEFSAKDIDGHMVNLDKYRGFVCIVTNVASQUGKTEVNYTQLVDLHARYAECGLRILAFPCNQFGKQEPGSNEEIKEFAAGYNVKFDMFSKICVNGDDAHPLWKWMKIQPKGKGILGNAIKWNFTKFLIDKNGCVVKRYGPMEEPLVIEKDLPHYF
# Procedure, shortened: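 GR-coupled assay: recombinant GPX4 preincubated 30 min with compound at room temperature; final 200 nM GPX4, 1 mM GSH, 0.5 mM cumene hydroperoxide, 0.5 mM NADPH, 100 nM GR, 0.01% BSA, pH 7.5 Tris. NADPH fluorescence (340/450 nm) read at 0 and 15 min.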
# [12] = qHTS for Inhibitors of Ubiquitin-specific Protease USP2a Using CHOP2 as the Reporter: K633 Counterscreen (AID 652168); conditions: No-enzyme DiUb K48 IQF substrate fluorescence interference, kinetic; series mostly up to 57.5 µM; also: % of control where 0% means no effect
# Procedure, shortened: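 Cell-free interference counterscreen without USP2a: compounds pinned into enzyme-free buffer (20 mM Tris pH 8, 2 mM beta-mercaptoethanol, 0.05% Chaps), then DiUb K48-4IQF substrate added (100 nM stock); fluorescence read kinetically, Ex 525/Em 598.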
# [13] = molecular target: Ubiquitin carboxyl-terminal hydrolase 2 (Homo sapiens) (UniProt O75604); assay: qHTS for Inhibitors of Ubiquitin-specific Protease USP2a Using CHOP2 as the Reporter: K484 Substrate (AID 652173); conditions: USP2 cleavage of DiUb K48 IQF substrate, fluorescence;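 also: cleavage of internally quenched K48 di-ubiquitin substrate measured as rising fluorescence over time; potency is read from the fitted curve at half-maximal effect; nearly all actives have a fitted effect of over 70% in size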
# Sequence of Ubiquitin carboxyl-terminal hydrolase 2 (Homo sapiens) (O75604 whole entry, looked up): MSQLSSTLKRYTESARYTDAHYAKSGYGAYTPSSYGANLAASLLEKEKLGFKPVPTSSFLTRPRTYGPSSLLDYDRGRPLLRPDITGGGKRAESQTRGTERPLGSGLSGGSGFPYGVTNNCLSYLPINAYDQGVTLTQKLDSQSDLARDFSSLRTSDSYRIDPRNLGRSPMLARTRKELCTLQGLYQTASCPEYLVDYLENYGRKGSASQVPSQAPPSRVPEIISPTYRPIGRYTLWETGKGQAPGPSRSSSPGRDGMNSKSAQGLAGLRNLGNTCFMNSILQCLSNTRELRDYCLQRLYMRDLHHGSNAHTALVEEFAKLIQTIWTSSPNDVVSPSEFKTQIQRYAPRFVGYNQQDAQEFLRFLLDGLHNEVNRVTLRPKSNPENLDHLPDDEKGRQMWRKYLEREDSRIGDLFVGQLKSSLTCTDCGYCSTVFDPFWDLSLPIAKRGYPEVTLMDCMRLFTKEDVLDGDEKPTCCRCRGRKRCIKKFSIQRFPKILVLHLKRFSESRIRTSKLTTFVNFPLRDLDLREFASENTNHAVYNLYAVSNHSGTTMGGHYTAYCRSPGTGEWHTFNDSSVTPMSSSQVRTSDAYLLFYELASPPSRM
# Procedure, shortened: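 USP2 (dispensed at 5 nM) was pinned with compounds, then DiUb K48 internally quenched fluorescent substrate (dispensed at 100 nM) was added. The buffer was 20 mM Tris pH 8, 2 mM beta-mercaptoethanol and 0.05% CHAPS. Cleavage was read kinetically as rising fluorescence, Ex 525/Em 598.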
structure (smiles),measurement,setting,value
O=C1N=C(O)S/C1=C\c1ccc2nccnc2c1,Potency,[1],18.4 µM (active)
same,Potency,[2],20.6 µM (active)
Cc1ccc(Nc2ncnc3c2cnn3-c2ccccc2)c(C)c1,Potency,[3],3.98 µM (active)
CCN(C)S(=O)(=O)Nc1ccc(F)c(C(=O)c2c[nH]c3ncc(-c4cnc(C5CC5)nc4)cc23)c1F,Potency,[1],8.33 µM (active)
same,Potency,[2],7.42 µM (active)
O=C1NC(=O)/C(=C/c2ccc(-c3ccc(F)cc3)o2)S1,Potency,[1],inactive
Nc1nonc1-c1nc2cnccc2n1C1CCCCC1,outcome,[4],inactive
same,outcome,[5],inactive
same,Potency,[1],5.17 µM (active)
same,Potency,[2],2.91 µM (active)
same,activity,[6],-23.3%
same,Potency,[7],27.1 µM (active)
same,activity,[8],-44.1%
same,activity,[9],-20.9%
same,Potency,[10],inactive
Cc1c(O)cccc1C(=O)NC(CSc1ccccc1)C(O)CN1CC2CCCCC2CC1C(=O)NC(C)(C)C (configuration not stated),Potency,[1],23.5 µM (active)
same,Potency,[2],20.9 µM (active)
Cc1c(Cl)ccc2sc(N3CCN(C(=O)C4CC4)CC3)nc12,Potency,[3],inactive
CCCS(=O)(=O)c1nc(NC2CC2)cc(-c2ccc3c(ccn3C3CC(C)(C)NC(C)(C)C3)c2)n1,Potency,[1],2.48 µM (active)
same,Potency,[2],2.21 µM (active)
same,activity,[6],-4.11%
same,"activity change, negative = inhibition",[7],1.84% [at 19.1 µM]
same,activity,[8],-12%
same,activity,[9],-6.24%
same,Potency,[11],inactive
COc1ccccc1C(=O)Nc1onc2c1CCCC2,Potency,[3],inactive
COc1ccc2c(c1)[C@@H]1C[C@]1(C(=O)N1[C@@H]3CC[C@H]1CN(C)C3)Cn1c-2c(C2CCCCC2)c2ccc(C(=O)NS(=O)(=O)N(C)C)cc21,Potency,[1],20.6 µM (active)
O=C1Nc2ccccc2/C1=C/c1cc(O)ccc1O,Potency,[1],16.4 µM (active)
same,Potency,[2],18.4 µM (active)
same,activity,[6],-4.65%
same,"activity change, negative = inhibition",[7],-0.984%
same,activity,[8],-18.3%
same,activity,[9],-2.66%
same,Potency,[10],inactive
Cc1cccc2nc(-c3ccc(Cl)s3)c(Nc3ccc4c(c3)OCCO4)n12,Potency,[3],3.25 µM (active)
COc1cc2c(NC3CCN(C(C)C)CC3)nc(N3CCCN(C4CCCCC4)CC3)nc2cc1OCCCN1CCCCC1,Potency,[3],34.5 µM (active)
S=C(Nc1ccccn1)c1ccccn1,Potency,[3],10.3 µM (active)
CC[C@]12C=CCN3CC[C@@]4(c5cc([C@@]6(C(=O)OC)CC7C[C@@H](C(C)(F)F)CN(Cc8c6[nH]c6ccccc86)C7)c(OC)cc5N(C)[C@H]4[C@@](O)(C(=O)OC)[C@@H]1OC(C)=O)[C@@H]32 (some centres not stated),Potency,[1],0.263 µM (active)
same,Potency,[2],0.186 µM (active)
Cc1cc(F)ccc1S(=O)(=O)Nc1cnccc1C(=O)Nc1nc(-c2ccccc2)cs1,outcome,[12],inactive
same,Potency,[13],0.968 µM (active)
same,Potency,[3],21.8 µM (active)
